The source of these data is PubChem BioAssay (NCI).

Compounds without any hit were thinned out: in the full panel of roughly 83,000, 20% have a hit.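 Negative percent growth values reflect cell death: -40 means 40% of the cells present at the start died, and -100 means all died.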 Values without a mark were called inactive. Activity calls are given as the source filed them. How the source made its calls: active means growth percent below 10; inactive means the rest.

What all share (test): NCI-60 one-dose screen, 48 h (100 = growth as untreated, 0 = no growth, -100 = all killed)
One assay concerns NCI-H226 lung. The conditions noted are these: 10 µM unless noted.
In the next assay the test system is NCI-H322M lung. The conditions noted are these: 10 µM unless noted.
For the next assay, the system named is HOP-62 NSCLC. To be noted: 10 µM unless noted.
The next assay has as its system NCI-H460 lung. To be noted: 10 µM unless noted.
The test system of another assay is HOP-92 NSCLC. To be noted: 10 µM unless noted.
For another assay, the system named is NCI-H522 lung. The conditions noted are these: 10 µM unless noted.
The test system of the next assay is A549/ATCC NSCLC. To be noted: 10 µM unless noted.
In a further assay the test system is 786-0 renal. The conditions noted are these: 10 µM unless noted.
The next assay has as its system COLO 205 colon. The conditions noted are these: 10 µM unless noted.
The test system of another assay is DU-145 prostate. To be noted: 10 µM unless noted.
The subject of a further assay is K-562 leukemia. The conditions noted are these: 10 µM unless noted.
Another assay has as its system MALME-3M melanoma. The conditions noted are these: 10 µM unless noted.
The subject of another assay is MDA-MB-231 breast. The conditions noted are these: 10 µM unless noted.
The test system of another assay is RXF 393 renal. To be noted: 10 µM unless noted.
The next assay deals with SF-268 CNS. To be noted: 10 µM unless noted.
Another assay deals with SF-295 CNS. The conditions noted are these: 10 µM unless noted.
The next assay deals with SF-539 CNS. To be noted: 10 µM unless noted.
Another assay has as its system UACC-257 melanoma. To be noted: 10 µM.
For the next assay, the system named is M14 melanoma. To be noted: 10 µM unless noted.

On to `COc1cc(Cn2c(-c3nonc3N)nc3ccccc32)ccc1C`, for which the growth with NCI-H226 lung is 50.3%; with NCI-H322M lung, 58.8%; in the assay with HOP-62 NSCLC, 30.5%; with NCI-H460 lung, 11%; in the assay on HOP-92 NSCLC it was 39.8%; in the assay on NCI-H522 lung, -20% (active). Moreover, the growth in the assay with A549/ATCC NSCLC was 24.2%; in the assay with 786-0 renal, 40.3%; in the assay on COLO 205 colon it was -9.7% (active); in the assay on DU-145 prostate, 13.8%; in the assay on K-562 leukemia it was 10.4%; in the assay on MALME-3M melanoma, 80.7%. For the same compound, the growth in the assay on MDA-MB-231 breast is 22.3%; in the assay with RXF 393 renal it was -8.35% (active); in the assay on SF-268 CNS, 40.3%; with SF-295 CNS it was 26%; in the assay on SF-539 CNS, -32.8% (active); in the assay with UACC-257 melanoma it was 65.2%. Further, the growth with M14 melanoma is 14%.
For the compound `Nc1ccc(S(=O)(=O)c2ccc(Cl)cc2)cc1`, the growth in the assay on NCI-H226 lung is 98%; in the assay on NCI-H322M lung, 91.4%; in the assay on HOP-62 NSCLC, 97.8%; with NCI-H460 lung it was 96%; in the assay on HOP-92 NSCLC, 93.4%; in the assay with NCI-H522 lung, 89.7%. Moreover, the growth is 86.6% in the assay with A549/ATCC NSCLC; 99% with 786-0 renal; 109% with COLO 205 colon; 104% with DU-145 prostate; 109% in the assay with K-562 leukemia; 85.7% in the assay with MALME-3M melanoma. Besides, the growth was 92.3% in the assay on MDA-MB-231 breast; 113% with RXF 393 renal; 96.8% in the assay with SF-268 CNS; 98.2% in the assay with SF-295 CNS; 86% in the assay on SF-539 CNS; 96.1% with M14 melanoma.
Turning to `CC(Cc1nnc(SCC(=O)Nc2ccc(I)cc2)n1N)c1ccccc1` (stereo unspecified), the growth with NCI-H226 lung is 87.2%; in the assay with NCI-H322M lung, 95.7%; in the assay with HOP-62 NSCLC, 71%; in the assay on NCI-H460 lung it was 96.1%; with HOP-92 NSCLC it was 76.7%; with NCI-H522 lung, 82.8%. In addition, the growth was 72% in the assay with 786-0 renal; 93.9% in the assay on COLO 205 colon; 94.5% in the assay on DU-145 prostate; 87.1% in the assay with K-562 leukemia; 108% in the assay with MALME-3M melanoma; 81.8% in the assay with MDA-MB-231 breast. Besides, the growth was 53.7% with RXF 393 renal; 102% in the assay with SF-268 CNS; 127% in the assay on SF-295 CNS; 94.3% in the assay with SF-539 CNS; 95.3% with M14 melanoma.
Regarding `Cc1ccc(S(=O)(=O)N2CCC(C(=O)Nc3ccc(F)cc3F)CC2)cc1`, the growth with NCI-H226 lung is 87.9%; in the assay on NCI-H322M lung, 112%; with HOP-62 NSCLC, 96.2%; with NCI-H460 lung, 107%; with HOP-92 NSCLC it was 82.2%; with NCI-H522 lung it was 102%. Besides, the growth in the assay with A549/ATCC NSCLC is 91.8%; with 786-0 renal it was 89.9%; with COLO 205 colon, 99.3%; with DU-145 prostate, 97.4%; with K-562 leukemia, 91.7%; in the assay with MALME-3M melanoma, 104%. Also, the growth is 87.1% in the assay with MDA-MB-231 breast; 111% in the assay on SF-268 CNS; 81.8% with SF-295 CNS; 97.5% in the assay with SF-539 CNS; 102% with M14 melanoma.
`Clc1ccc(/C=C/c2nc(N3CCOCC3)c3nc(Cl)c(Cl)cc3n2)cc1`: the growth is 106% in the assay with NCI-H226 lung; 111% in the assay on NCI-H322M lung; 110% in the assay on HOP-62 NSCLC; 105% in the assay with NCI-H460 lung; 94.1% with HOP-92 NSCLC; 95.5% with NCI-H522 lung. The growth with A549/ATCC NSCLC is 107%; in the assay with 786-0 renal it was 92.2%; in the assay on COLO 205 colon, 102%; in the assay on DU-145 prostate, 103%; in the assay with K-562 leukemia, 79.3%; with MALME-3M melanoma, 113%. Moreover, the growth in the assay on MDA-MB-231 breast is 110%; in the assay with RXF 393 renal, 117%; with SF-268 CNS, 97.3%; with SF-295 CNS it was 91.9%; in the assay on SF-539 CNS, 98.6%; in the assay on UACC-257 melanoma it was 106%. The growth in the assay with M14 melanoma is 96.4%.
Consider `CN(C)CCCNC(=O)C(c1ccccc1)c1ccccc1`, for which the growth in the assay on NCI-H226 lung is 106%; in the assay with NCI-H322M lung, 102%; with HOP-62 NSCLC, 103%; in the assay on NCI-H460 lung, 112%; in the assay with HOP-92 NSCLC it was 98%; with NCI-H522 lung, 89.9%. For the same compound, the growth in the assay with A549/ATCC NSCLC was 89.9%; in the assay with 786-0 renal, 102%; with COLO 205 colon, 106%; in the assay with DU-145 prostate it was 115%; with K-562 leukemia it was 95.2%; with MALME-3M melanoma, 104%. Further, the growth in the assay on MDA-MB-231 breast was 102%; with RXF 393 renal, 116%; with SF-268 CNS, 107%; in the assay with SF-295 CNS, 102%; in the assay on SF-539 CNS it was 99.4%; in the assay with M14 melanoma, 101%.
Regarding `C#CCN1C(=O)/C(=c2\sc3n(c2=O)C2C(NN=3)N(CC)C(=O)N2CC)c2ccccc21` (stereo unspecified), the growth with NCI-H226 lung is 98%; in the assay with NCI-H322M lung, 44.3%; with HOP-62 NSCLC, -4.91% (active); in the assay with NCI-H460 lung, 5.2% (active); in the assay on HOP-92 NSCLC, 58.1%; in the assay with NCI-H522 lung it was 25%. Further, the growth in the assay with A549/ATCC NSCLC is 23.3%; with 786-0 renal, 12%; in the assay on COLO 205 colon, -12.2% (active); in the assay with DU-145 prostate, 14.8%; in the assay with K-562 leukemia, 7.6% (active); in the assay with MALME-3M melanoma, 43.6%. For the same compound, the growth in the assay with MDA-MB-231 breast was 21%; in the assay on SF-268 CNS, 50%; in the assay on SF-295 CNS it was -13% (active); in the assay with SF-539 CNS it was -39.7% (active); in the assay with M14 melanoma, 26.1%.
Regarding `COc1ccc(NC(=O)CSc2nc3ccccc3c(=O)n2-c2ccccc2C(F)(F)F)c(OC)c1OC`, the growth in the assay with NCI-H226 lung was 102%; with NCI-H322M lung it was 116%; with HOP-62 NSCLC, 78%; in the assay on NCI-H460 lung, 99.4%; in the assay on HOP-92 NSCLC, 77.3%; with NCI-H522 lung it was 112%. Besides, the growth was 98.3% in the assay on A549/ATCC NSCLC; 101% in the assay with 786-0 renal; 102% in the assay with COLO 205 colon; 105% in the assay on DU-145 prostate; 94.5% in the assay on K-562 leukemia; 106% in the assay on MALME-3M melanoma. Also, the growth was 89% in the assay on MDA-MB-231 breast; 108% in the assay with RXF 393 renal; 100% with SF-268 CNS; 94.2% with SF-295 CNS; 94.7% with SF-539 CNS; 100% in the assay with UACC-257 melanoma. Moreover, the growth with M14 melanoma was 97.5%.
For the compound `C=C1C(=O)O[C@H]2[C@H]1CC/C(COC(=O)NCCc1ccc(OC)cc1)=C\CC[C@@]1(C)O[C@@H]21`, the growth in the assay with NCI-H226 lung was 0.324% (active); with NCI-H322M lung, 88.4%; with HOP-62 NSCLC it was 62.6%; with NCI-H460 lung, 68.7%; in the assay on HOP-92 NSCLC, 21.9%; in the assay on A549/ATCC NSCLC, 64.1%. Besides, the growth with 786-0 renal is -31.9% (active); in the assay on COLO 205 colon, -52.6% (active); in the assay with DU-145 prostate, -12.2% (active); with K-562 leukemia, 2.33% (active); in the assay on MALME-3M melanoma, -8.71% (active); with MDA-MB-231 breast, 1.63% (active). In addition, the growth in the assay on RXF 393 renal is -30.6% (active); in the assay on SF-268 CNS it was 45.9%; with SF-295 CNS it was 80.3%; with SF-539 CNS it was 26.6%; with M14 melanoma, 25.1%.
